Experimental data taken from PubChem BioAssay (NCI).
Compounds without any hit were thinned out: in the full panel of roughly 79,000, 15% have a hit. Active and inactive are the calls of the source. No stated cut-off is given here; in the data, active means growth inhibition above about 70%; inactive means the rest. Where a SMILES comes first, the peptide text is derived from it.

Tests used:
[1] = NCI Yeast Anticancer Drug Screen. Data for the rad50 strain (AID 155);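 further: 0% = growth of vehicle-only cultures of the same strain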; details: S. cerevisiae rad50 strain growth inhibition; at 50.0 µM; stronger effect = higher value
Procedure, shortened: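 Cells are treated with compound, grown, and their growth is then scored against vehicle-only cultures of the same repair-deficient yeast strain.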

[2] = NCI Yeast Anticancer Drug Screen. Data for the mec2-1 strain (AID 157); details: S. cerevisiae mec2-1 strain, at 50.0 µM, stronger effect = higher value
Procedure, shortened: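 Each compound was tested on mec2-1 yeast, a strain altered in DNA damage repair or cell cycle control. Growth inhibition is reported relative to vehicle.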

[3] = NCI Yeast Anticancer Drug Screen. Data for the sgs1 mgt1 strain (AID 161);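 further: 0% = growth of cultures given vehicle only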; details: S. cerevisiae sgs1 mgt1 strain, at 50.0 µM, stronger effect = higher value
Procedure, shortened: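 Inhibition of yeast growth, normalised to vehicle-treated controls, is reported for a strain bearing genetic alterations in DNA damage repair.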

[4] = NCI Yeast Anticancer Drug Screen. Data for the cln2 rad14 strain (AID 165);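 further: 0% = growth equal to vehicle treated cultures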; details: S. cerevisiae cln2 rad14 strain, at 50.0 µM, stronger effect = higher value
Procedure, shortened: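 Test compounds were added to cln2 rad14 yeast cultures; inhibition of growth was then determined by comparison with vehicle treatment.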

[5] = NCI Yeast Anticancer Drug Screen. Data for the bub3 strain (AID 167); details: S. cerevisiae bub3 mutant strain, at 50.0 µM, stronger effect = higher value
Procedure, shortened: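 Part of a panel of yeast mutants defective in DNA damage repair or cell cycle regulation. Each strain is grown with compound, and inhibition is calculated relative to solvent-treated cultures.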

[6] = NCI Yeast Anticancer Drug Screen. Data for the mlh1 rad18 strain (AID 175); details: S. cerevisiae mlh1 rad18 strain growth inhibition; at 50.0 µM; stronger effect = higher value
Procedure, shortened: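 Inhibition values reflect reduced growth of mutant yeast versus vehicle-treated controls following compound exposure; the mutations affect DNA damage repair.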

Measured: growth inhibition

N#CSCCOCCOC(=O)NC1CCCCC1
inactive: [1] 10.2% | [2] 4.75% | [3] 14.7% | [4] 5.25% | [5] 16.2% | [6] 14.6%

CSc1nc(NC2OCC(OC(C)=O)C(OC(C)=O)C2OC(C)=O)c(N=CC=Nc2c(NC3OCC(OC(C)=O)C(OC(C)=O)C3OC(C)=O)nc(SC)n(C)c2=O)c(=O)n1C (stereo not given)
inactive: [1] -4.3% | [2] -4.85% | [3] -19.8% | [4] -16.3% | [5] 7.95% | [6] 12.4%

Cc1ccc(Cl)cc1NC(=S)N(C)C
inactive: [1] 15.9% | [2] 16.1% | [3] 34.7% | [4] 3.75% | [5] 50.2% | [6] 24.5%

CC1=CC(O/C=C2\C(=O)OC3C=CCC23)OC1=O (stereo not given)
inactive: [1] -1.6% | [2] -32% | [3] 17.4% | [4] 4.05% | [5] -11.6% | [6] 0.55%

CC1OC(OC(=O)c2ccc([N+](=O)[O-])cc2)CC(OC(=O)c2ccc([N+](=O)[O-])cc2)C1OC(=O)c1ccc([N+](=O)[O-])cc1 (stereo not given)
inactive: [1] 18.4% | [2] 5.45% | [3] -10.2% | [4] 24.7% | [5] 1.6% | [6] -24.8%

O=S(=O)(c1ccc(Nc2nnc(-c3ccccc3)s2)cc1)N1CCCCC1
inactive: [1] -4% | [2] 12.8% | [3] 42.3% | [4] -23.1% | [5] 40.9% | [6] 5.65%

CSc1nc2c(c(=O)n1C)N=C(c1ccc([N+](=O)[O-])cc1)CC(c1ccccc1)N2 (stereo not given)
inactive: [1] 6.8% | [2] 3.1% | [3] 17.8% | [4] 10.7% | [5] 18.1% | [6] -16.2%

O=S(=O)(Nc1ccc(Cl)cc1)c1ccc(F)cc1
inactive: [1] -9.45% | [2] -15.8% | [3] -11.6% | [4] 11.9% | [5] -29.1% | [6] 3.95%

COc1cc(C2C(C(C)=O)=C(C)Oc3cc4c(cc32)OCO4)cc(OC)c1O (stereo not given)
inactive: [1] 21.1% | [2] 2.5% | [3] -0.25% | [4] 4.15% | [5] 10.1% | [6] 35.5%

CC(C)c1ccc(N=Nc2ccc(N(C)C)cc2)cc1
inactive: [1] 4.2% | [2] 1.85% | [3] -4.55% | [4] -17.9% | [5] -4.7% | [6] -5.65%

CCOC(=O)C(Cc1ccc(OC)c(C)c1)(NC(C)=O)C(=O)OCC
inactive: [1] -0.3% | [2] 5.1% | [3] -3.45% | [4] -14.2% | [5] 3.85% | [6] 6.4%

O=C(O)c1c(O)c(O)cc2ccccc12
inactive: [1] 24.1% | [2] -17.8% | [3] -13.4% | [4] -51.5% | [5] 25.6% | [6] 23.4%

Clc1cccc2nc(-c3ccccn3)n(CCc3ccncc3)c12
inactive: [2] 51.1% | [4] 60.6%
active: [1] 90% | [3] 84.7% | [5] 74.7% | [6] 86.2%

COc1ccc2nc(C)cc(N/N=C/c3cccc(C)n3)c2c1
inactive: [1] 3.95% | [2] -19.2% | [3] -1.55% | [4] -0.8% | [5] -29.8% | [6] -22.1%

O=[N+]([O-])c1ccc(S(=O)(=O)N/N=C/c2cccc([N+](=O)[O-])c2)cc1
inactive: [1] -8.15% | [2] -13.2% | [3] 1.1% | [4] -15% | [5] 0.35% | [6] -12.1%

COC(=O)c1cccc2c1ccc1ccc3ccccc3c12
inactive: [1] -7.9% | [2] -19.4% | [3] -7.05% | [4] -84.5% | [5] -10.2% | [6] -17.9%

CC(=O)O[C@H]1C[C@]2(C)C(CCC3O[C@@]32C)[C@@]2(CC(c3ccoc3)OC2O)[C@@H]1C (stereo not given in full)
inactive: [1] -10.8% | [2] -16.1% | [3] -29.9% | [4] -10.1% | [5] -23.1% | [6] -13.2%

Cn1c(=O)c2n[nH]nc2n(C)c1=O
inactive: [1] 7.25% | [2] -0.5% | [3] -0.35% | [4] -11.7% | [5] -14.8% | [6] 15.8%

CCNc1ccc2c(c1)C(=O)c1ccccc1-2
inactive: [1] 28.9% | [2] 7.5% | [3] 17.4% | [4] 3.6% | [5] -4.05% | [6] -0.05%

Cc1nc(-c2nc(C)c(C(=O)NNC(=O)C[n+]3ccccc3)s2)sc1C(=O)NNC(=O)C[n+]1ccccc1
inactive: [1] 21.9% | [2] 10.6% | [3] 52% | [4] -20.9% | [5] 0.2% | [6] 14.4%

C/C(=N/NC(=S)N1CCCCCC1)c1ccccc1O
inactive: [1] -63.5% | [2] -40.4% | [3] 5.6% | [4] 45.4% | [5] -12.8% | [6] 34.8%

CNC(=S)N/N=C/c1nc2ccccc2c(=O)n1-c1ccc(Cl)cc1
inactive: [1] 19.6% | [2] 0.75% | [3] 36.6% | [4] 2.55% | [5] -2.5% | [6] 10.2%

Clc1ccc(C2OCCO2)cc1
inactive: [1] 12.2% | [2] 3.95% | [3] 11.2% | [4] 3.35% | [5] -0.35% | [6] 14.3%

CCCCSc1ncnc2nc(C)[nH]c12
inactive: [1] -9.85% | [2] -20.6% | [3] -7.7% | [4] -25.6% | [5] -14% | [6] -12.7%

COc1cccc(N(CN2C(=O)CCC2OC)C(C)=O)c1 (stereo not given)
inactive: [1] 4.2% | [2] 7.35% | [3] 12.9% | [4] 19.3% | [5] -7.35% | [6] -31.4%

O=C(CCC(=O)Nc1ccc(Cl)cc1)CC(=O)c1ccc2ccccc2c1
inactive: [1] -51% | [2] -28.9% | [3] -13.3% | [4] 8.4% | [5] -31.1% | [6] -29.9%

C(=C\c1ccc(OCc2ccccc2)cc1)/c1ccc(OCc2ccccc2)cc1
inactive: [1] -5.5% | [2] -13.7% | [3] -13.6% | [4] -7.6% | [5] -24.6% | [6] -26%

CCC/C=C(/C=N/Nc1ccc([N+](=O)[O-])cc1[N+](=O)[O-])CC
inactive: [1] 16.4% | [2] -10.7% | [3] -7.8% | [4] 32.6% | [5] 0.75% | [6] 4.05%

CC(C)(Br)CS(=O)(=O)c1ccccc1
inactive: [1] 38.1% | [2] 5.85% | [3] 29.1% | [4] -20.2% | [5] 14.1% | [6] 29.5%

O=C(CCCCCCCCC(=O)OCC1OC(n2cnc3c(=O)[nH]cnc32)C(O)C1O)OCC1OC(n2cnc3c(=O)[nH]cnc32)C(O)C1O (stereo not given)
inactive: [1] -47.5% | [2] -44.7% | [3] -42.3% | [4] -8.3% | [5] -22.9% | [6] -35.3%

COC(=O)c1ccc(C)[nH]1
inactive: [1] -12.8% | [2] 10.4% | [3] -22.2% | [4] 26.6% | [5] 6.4% | [6] -1.8%

O=C(Nc1cc(C(F)(F)F)ccc1Cl)c1ccc(Cl)cc1Cl
inactive: [1] 8.2% | [2] 11.2% | [3] 1.7% | [4] -0.75% | [5] 9.9% | [6] 13.7%

CC(=O)OCCn1cnc2c(NCC=C(C)C)ncnc21
inactive: [1] -28.4% | [2] -12.4% | [3] -40% | [4] 0.75% | [5] 7.5% | [6] -45%

Cc1ccc(C(=N)c2ccccc2Cc2cccc3ccccc23)c2ccccc12
inactive: [1] 12.4% | [2] -22.1% | [3] -30.2% | [4] -36.9% | [5] -34.4% | [6] -15.6%

CC(CCC(=O)O)(CCC(=O)O)[N+](=O)[O-]
inactive: [1] 0.85% | [2] -1.1% | [3] 12.2% | [4] -6.6% | [5] 12.6% | [6] -8.8%

O=[N+]([O-])c1ccccc1N/N=C/c1ccccc1
inactive: [1] -10.2% | [2] 7.1% | [3] 2.6% | [4] -65.9% | [5] 8.35% | [6] 10.8%

Oc1c(Cl)cccc1CN1CCOCC1
inactive: [1] 26.1% | [2] 6.15% | [3] 30.5% | [4] 25.1% | [5] -9.35% | [6] 33%

Cn1cnc([N+](=O)[O-])c1SCC(=O)O
inactive: [1] -36.4% | [2] -0.6% | [3] -29.5% | [4] -22.9% | [5] -17.9% | [6] -3.7%

CC(SC(=S)N1CCOCC1)c1cc2oc(=O)n(C)c2cc1Cl (stereo not given)
inactive: [1] 2.4% | [2] 7.95% | [3] 8.35% | [4] -5.15% | [5] 24.8% | [6] 20.5%

NC(Cc1ccccc1)C(=O)NCC(=O)NC(Cc1ccccc1)C(=O)NCC(=O)O (stereo not given) (H-FGFG-OH; configuration not given here)
inactive: [1] -4.35% | [2] -4.15% | [3] -7.95% | [4] -36.4% | [5] -4.7% | [6] 4.2%
